VACV E9 pol inh = blocks vaccinia virus processive DNA synthesis; in vitro processive DNA synthesis, absorbance read-out; stronger effect = lower value; normalized absorbance, % (test concentration not listed); 0.94% of 46,000 active; AID 493162; in the data active means normalized absorbance mostly below about 85%, no sharp cut-off; inactive means mostly above about 86%
Starred values were filed as active, the others as inactive. Many of the other results were omitted from the sample, so hits are more common in it than they were.

SMILES	VACV E9 pol inh
CCOC(=O)c1nnc(Cc2ccccc2OC)o1	104.7
C[n+]1ccc(/C=C\c2ccco2)c2ccccc21	90.9
COc1ccc(C(=O)Nc2cc(C)c(O)c(S(=O)(=O)c3ccc(Cl)cc3)c2C)cc1	100.5
O=C(NCCCN1CCOCC1)c1ccccc1	100.4
COC(=O)C1=Cc2cc(OC)ccc2OC1	98.4
CCN(CC)CCOC(=O)C(c1ccccc1)c1ccccc1	102.7
Cc1csc(NC(=O)C2CC2)n1	100.6
O=C(NCCCN1CCCCC1)c1ccc2c(c1)sc1nc(-c3ccccc3)cn12	58.1*
Cc1ccc(/C=C2\SC(=S)N(CCCC(=O)O)C2=O)cc1	95.9
Cc1cc(=O)n(C(N)=S)[nH]1	96.2
Cc1ccc(Cn2nnc3c(=O)n(Cc4cccc(C)c4)cnc32)cc1	96.5
O=C(O)CCCNc1ccccc1C(=O)O	102.7
CCn1c(-c2nc3ccccc3n2CC)nc2ccccc21	100.0
CC(=O)N1CCOc2cc(S(=O)(=O)NCCc3cccc(C)c3)ccc21	93.7
O=C(O)COc1ccc2c(-c3ccccc3)cc(=O)oc2c1	102.3
CC[n+]1c(-c2ccccc2)c2cc(N)ccc2c2ccc(N)cc21	12.0*
O=C(CN1CCc2ccccc21)N1CCCc2ccccc21	109.6
O=C1Nc2ccccc2C12CC(c1ccc(F)cc1)=NC(=S)N2c1ccc(F)cc1 (stereo not given)	100.5
CC(C)(C)c1cc(/C=C2\SC(=S)NC2=O)cc(C(C)(C)C)c1O	97.5
Cc1c(N2CCCC2)cc2c(c1-n1cccc1)C(C)(C)CC2(C)C	97.1
Cc1c(C)n(CC(O)CNC2CCCCC2)c2ccccc12 (stereo not given)	99.9
O=C(O)CCNc1ccccc1C(=O)O	100.2
CC(C)(C)c1csc(-c2ccc(-c3cccs3)s2)n1	100.0
C[n+]1c2cc(N)ccc2cc2ccc(N)cc21	10.5*
COc1ccc(Nc2cc(C(=O)NCCc3ccccc3)c3ccccc3n2)cc1	98.8
SMILES	VACV E9 pol inh
O=C1Nc2ccccc2OC1CC(=O)N1CCN(c2ccccc2)CC1 (stereo not given)	108.0
CCOC(=O)N1CCC(N2C(=O)c3ccc(C(=O)O)cc3C2=O)CC1	102.1
COC(=O)C1C(=O)NC(SC)=C(C#N)C1c1ccc(Cl)cc1 (stereo not given)	94.6
CCN(CC)CCOc1ccc2c(c1)C(=O)c1cc(OCCN(CC)CC)ccc1-2	29.8*
CN(C)/C=C/C=C1\N=C(c2ccccc2)OC1=O	103.2
CCSc1nc2ccccc2n1CC(=O)Nc1cc(Cl)ccc1OC	102.6
Nc1c2c(nc3ccccc13)N(C1CCCCC1)CC2	87.4*
O=C(NCCN1CCCCCC1)c1ccc2c(c1)ncn2C1CCCCC1	96.9
C(=NCc1cccnc1)c1c2ccccc2cc2ccccc12	42.2*
CCC(C)c1ccccc1N=Cc1ccsc1 (stereo not given)	105.8
CC(C)CNC(=O)c1cccc(S(=O)(=O)N(C)C)c1	91.0
O=C(NO)C12CC3CC(CC(C3)C1)C2	104.9
CCNC(=O)c1c(C)c(C(=O)OCC)n(CC)c1C	100.3
CCn1c2ccccc2c2cc(C=Nc3cccc(C#N)c3)ccc21	77.4*
Cc1cc(C)nc(/N=C(\N)Nc2ccccc2)n1	41.2*
O=C(Oc1ccc(Cl)c2cccnc12)c1ccco1	101.3
COc1cc(C2C(C#N)=C(N)OC3=C2C(=O)CC(C)(C)C3)ccc1OCC(=O)Nc1ccccc1C (stereo not given)	98.6
ClCc1nc2ccccc2[nH]1	120.9
CCC(=O)Nc1nnc(SCc2cccc(F)c2)s1	99.5
CC(O)CN=c1cc(-c2ccccc2)oc2ccc(Cl)cc12 (stereo not given)	45.6*
O=C(CN1C(=O)c2ccccc2S1(=O)=O)c1ccc(Cl)cc1	103.7
Cc1n[nH]c(=S)n(/N=C/c2ccccc2)c1=O	96.9
c1ccc(CN2CN=C(Nc3nc4ccccc4s3)NC2)cc1	108.5
CCSc1nnc(NC(=O)CC23CC4CC(CC(C4)C2)C3)s1	100.9
CCCC1CCC(c2ccc(C(=O)CCN(C)C)cc2)CC1 (stereo not given)	92.6
SMILES	VACV E9 pol inh
O=C(Nc1ccccc1C(F)(F)F)c1ccc(Cn2cnnn2)cc1	99.7
CCOC(=O)CCc1c(CC(=O)OCC)c[nH]c1/C=N/O	31.1*
Cc1cccc(NC(=O)CCCOc2ccc(Cl)cc2Cl)n1	100.8
Cc1ccc(C)[n+](CNC(=O)c2ccc(Cl)cc2Cl)c1	91.4
O=C1/C(=C/c2ccco2)CC/C1=C\c1ccco1	24.2*
CN(c1ccc(Cl)cc1)c1cc(=O)n(C)c2ccccc12	63.2*
CC(=O)NCC(c1ccccc1)c1ccccc1	100.0
COc1ccc2c(C)cc(N3CC(C)OC(C)C3)nc2c1 (stereo not given)	100.0
O=C(O)COc1ccc2c(c1)oc(=O)c1ccccc12	89.9*
Cc1ccc(C)c(SCC(=O)OCC(=O)N2C(C)CCCC2C)c1 (stereo not given)	100.9
Cc1c(CCC(=O)NN)c(C)n2c(nc3ccccc32)c1C#N	83.9
CC(C)NC(=O)c1cc2c(s1)-c1ccccc1SC2	93.7
CC(C)OC(=O)CSc1ncnc2scc(-c3ccccc3)c12	102.9
O=C(O)c1ccccc1NCc1ccc(Cl)cc1	52.6*
N#CCC(=O)NCCc1ccccc1	102.4
Cn1c(SCC(N)=O)nc2ccccc21	101.8
CCCCC1CCC(c2ccc(C(=O)O)cc2)CC1 (stereo not given)	51.0*
CCc1nnc(NC(=O)c2noc3c2COc2ccc(C)cc2-3)s1	98.2
COc1ccc(N=Cc2cn(-c3ccc(OC)cc3)cc2C=Nc2ccc(OC)cc2)cc1	68.4
CC1CCN(Cc2ccc(O)c3ncccc23)CC1	107.8
Cc1ccc(C)n1-c1ccc2ncsc2c1	100.9
CCn1c2ccccc2c2cc(C=Nc3ccc(C)cc3O)ccc21	90.7
c1ccc(-c2csc3nc4ccccc4n23)cc1	85.6
N#CCN(CC#N)C(=O)c1ccccc1	106.5
COc1ccc(C(=O)N2CCc3cc(OC)c(OC)cc3C2C)cc1 (stereo not given)	90.6
SMILES	VACV E9 pol inh
CN1/C(=C/c2cccc[n+]2C)C=Cc2ccccc21	96.7
NCCCc1nc2cc3sc(CCCN)nc3cc2s1	60.5*
CCOc1ccc(C(=O)NCCn2ccc3ccccc32)cc1	96.6
Cc1ccc(C)c(CSc2nncn3c2cc2occc23)c1	91.1
COc1ccc2c(c1)c(-c1csc(N)n1)c(C)n2C	102.8
Cc1ccc(NC(=O)c2cnc3ccccn3c2=O)cc1	92.0
COc1ccc(C(=O)NC(N2CCCCC2c2cccnc2)(C(F)(F)F)C(F)(F)F)cc1 (stereo not given)	100.6
COc1ccc(C=Nc2ccc(Br)cc2)cc1OC	100.5
N#CC1=C(N=Cc2c(O)ccc3ccccc23)CCC1	99.0
Cc1ccc(S(=O)(=O)N2CCCC2C(=O)Nc2ccc(C)cc2C)cc1 (stereo not given)	99.0
CCN(c1cccc(C)c1)S(=O)(=O)c1ccc2c(c1)SC(C)C(=O)N2 (stereo not given)	103.4
CC(C)(C)OC(=O)N1CC(O)CC1C(=O)N1CCOCC1 (stereo not given)	99.1
CCN(CC)CCNc1ncnc2c1cnn2-c1ccccc1	99.8
Cc1[nH]c2ccccc2c1C(c1cccs1)N1CCC(C(N)=O)CC1 (stereo not given)	100.5
c1coc(-c2cn3ccc4ccccc4c3n2)c1	84.2*
CC1CC(=O)c2cnc(N3CCc4ccccc43)nc2C1 (stereo not given)	100.3

Source: PubChem BioAssay
